Measurements: PubChem BioAssay
Values joined by “and” are separate entries in the source; they are usually repeats but may differ in a detail not shown here. Equal values may be shown once. Records with an inconclusive call do not appear. Active and inactive are the calls of the source.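 Rule for the calls, unless noted: active = normalized viability below 100% at a tested concentration; inactive = the rest.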

Assays:
[1] = system: Aerobactin synthetase IucA (Klebsiella pneumoniae); test: inhibition of K. pneumoniae IucA enzyme – biochemical, Tocris library, absorbance (AID 1345561; call rule not given here;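 note: 100% = enzyme without compound and 0% = no enzyme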); settings: purified IucA enzyme assay, absorbance (OD) read-out; stronger effect = lower value;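 tested at 8 µM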
[2] = viability loss in pontine glioma line – cell-based, SU-DIPG-XIII, MIPE4.0, CellTiter-Glo, qHTS, dose response (AID 1347061; cut-off not given, nearly all actives have AC50 up to about 37 µM;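 note: cells exposed to compound for 48 hours before readout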); settings: CellTiter-Glo ATP luminescence
[3] = viability loss in pontine glioma line – cell-based, JHH-DIPG-1, MIPE4.0, CellTiter-Glo, qHTS, dose response (AID 1347062; cut-off not given, nearly all actives have AC50 up to about 27 µM); settings: JHH-DIPG-1 viability, CellTiter-Glo ATP luminescence
[4] = viability loss in pontine glioma line – cell-based, SU-DIPG-IV, MIPE4.0, CellTiter-Glo, qHTS, dose response (AID 1347063; cut-off not given, nearly all actives have AC50 up to about 30 µM;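 note: compound exposure lasted 48 hours before the viability readout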); settings: CellTiter-Glo ATP luminescence
[5] = growth inhibition of DIPG cells – cell-based, MIPE4.0 library, CellTiter-Glo luminescence, qHTS (AID 1347066; cut-off not given, nearly all actives have AC50 up to about 30 µM;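 note: cells exposed to compound for 48 hours before readout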); settings: SU-DIPG-VI viability, CellTiter-Glo ATP luminescence
[6] = JHH-DIPG-1 glioma cell viability, MIPE5.0 library, CellTiter-Glo luminescence, qHTS (AID 1347067; cut-off not given, nearly all actives have AC50 up to about 26 µM;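 note: cells exposed to compound for 48 hours before readout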); settings: JHH-DIPG-1 glioma viability, CellTiter-Glo ATP luminescence
[7] = growth inhibition of DIPG cells – cell-based, MIPE5.0 library, qHTS (AID 1347068; cut-off not given, nearly all actives have IC50 up to about 30 µM); settings: SU-DIPG-XXV viability
[8] = viability loss with induced miR-34 in A549 – imaging, A549 dox-inducible miR-34, nuclei and caspase counts, primary screen (AID 1347080;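 active = compounds whose cell count with miR-34 switched on is under 0.7 times the count with it off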); settings: A549 miR-34 inducible, Hoechst nuclei count, 48 h
[9] = compounds altering HSF1 focus formation in cells – imaging, Selleck Cancer Library (AID 1347162; in the data active = plate-normalised HSF1 focus index below about 0.46); settings: human cells, HSF1 nuclear foci imaging, at 10 µM; SSMD: measured here: HSF1 foci SSMD mean; cell count: measured here: cell number; plate-normalised HSF1 focus index: stronger effect = lower value
[10] = MELAS cybrid and Rieske KO viability enhancers – cell-based, MELAS cybrids, Rieske KO mouse fibroblasts, CellTiter-Glo, primary screen (AID 1508586;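 active = mean z-score across replicates of 1.96 or higher in either the MELAS or the Rieske mutant cell line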;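 note: z relative to plate mean and SD of compound and empty wells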); settings: low glucose
[11] = drug combination growth inhibition, ovarian cancer – cell-based, oncology-focused library, rucaparib conditional, profiling panel (AID 1508598); settings: patient-derived ovarian cancer cells, CellTiter-Glo viability, 144 h, stronger effect = lower value
[12] = galactose survival enhancers in mitochondrial complex I cybrids – cell-based, galactose medium, ATP luminescence, primary screen (AID 1645843;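 active = z-score of at least 1.8 in each of two replicates, scored against plate mean and spread of sample wells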;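 note: positive z means more ATP and so rescue of galactose-driven cybrid death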); settings: complex I mutant cybrid cells, 72 h, stronger effect = higher value
[13] = viability loss in pontine glioma line – cell-based, SU-DIPG-XIII, MIPE5.0, CellTiter-Glo, qHTS, dose response (AID 1347064; cut-off not given, nearly all actives have AC50 up to about 23 µM); settings: CellTiter-Glo ATP luminescence
[14] = stronger effect = lower value, cell number ratio, induced over uninduced
[15] = measured here: relative caspase fold change +Dox/-Dox
[16] = measured here: total cells with miR-34 induction, stronger effect = lower value
[17] = measured here: total cells without miR-34 induction
[18] = MELAS cybrid survival, CellTiter-Glo 48 h, stronger effect = higher value
[19] = Rieske KO mouse fibroblast survival, CellTiter-Glo 72 h

Question: Which results are given for `N#Cc1c(O)c2c(-c3ccc(-c4ccccc4O)cc3)csc2[nH]c1=O`?
Answer: remaining activity [1]: 103% (inactive); outcome [2]: inactive; outcome [3]: inactive; outcome [4]: inactive; outcome [5]: inactive; outcome [6]: inactive; outcome [7]: inactive; fold change [8, 14]: 0.919 (inactive) and 1.01 (inactive); fold change [8, 15]: 0.924 and 1.54; cell count [8, 16]: 10000 and 9660; cell count [8, 17]: 10900 and 9540; SSMD [9]: 3.35; cell count [9]: 7410; plate-normalised HSF1 focus index [9]: 1.12 (inactive); z-score [10, 18]: -0.277 (inactive); z-score [10, 19]: 1.29; viability ([11]; at 0.000305 µM, OCI-C5x cells, with rucaparib 10 µM, 100% = cells with rucaparib alone): 106% (inactive); viability ([11]; at 0.000305 µM, OCI-C5x cells, without rucaparib): 121% (inactive); viability ([11]; at 0.000305 µM, OCI-P5x cells, with rucaparib 20 µM, 100% = cells with rucaparib alone): 114% (inactive); viability ([11]; at 0.000305 µM, OCI-P5x cells, without rucaparib): 119% (inactive); viability ([11]; at 0.00122 µM, OCI-C5x cells, with rucaparib 10 µM, 100% = cells with rucaparib alone): 115% (inactive); viability ([11]; at 0.00122 µM, OCI-C5x cells, without rucaparib): 131% (inactive); viability ([11]; at 0.00122 µM, OCI-P5x cells, with rucaparib 20 µM, 100% = cells with rucaparib alone): 119% (inactive); viability ([11]; at 0.00122 µM, OCI-P5x cells, without rucaparib): 107% (inactive); viability ([11]; at 0.00488 µM, OCI-C5x cells, with rucaparib 10 µM, 100% = cells with rucaparib alone): 111% (inactive); viability ([11]; at 0.00488 µM, OCI-C5x cells, without rucaparib): 126% (inactive); viability ([11]; at 0.00488 µM, OCI-P5x cells, with rucaparib 20 µM, 100% = cells with rucaparib alone): 116% (inactive); viability ([11]; at 0.00488 µM, OCI-P5x cells, without rucaparib): 113% (inactive); viability ([11]; at 0.0195 µM, OCI-C5x cells, with rucaparib 10 µM, 100% = cells with rucaparib alone): 112% (inactive); viability ([11]; at 0.0195 µM, OCI-C5x cells, without rucaparib): 122% (inactive); viability ([11]; at 0.0195 µM, OCI-P5x cells, with rucaparib 20 µM, 100% = cells with rucaparib alone): 116% (inactive); viability ([11]; at 0.0195 µM, OCI-P5x cells, without rucaparib): 114% (inactive); viability ([11]; at 0.0781 µM, OCI-C5x cells, with rucaparib 10 µM, 100% = cells with rucaparib alone): 113% (inactive); viability ([11]; at 0.0781 µM, OCI-C5x cells, without rucaparib): 127% (inactive); viability ([11]; at 0.0781 µM, OCI-P5x cells, with rucaparib 20 µM, 100% = cells with rucaparib alone): 119% (inactive); viability ([11]; at 0.0781 µM, OCI-P5x cells, without rucaparib): 115% (inactive); viability ([11]; at 0.313 µM, OCI-C5x cells, with rucaparib 10 µM, 100% = cells with rucaparib alone): 115% (inactive); viability ([11]; at 0.313 µM, OCI-C5x cells, without rucaparib): 134% (inactive); viability ([11]; at 0.313 µM, OCI-P5x cells, with rucaparib 20 µM, 100% = cells with rucaparib alone): 117% (inactive); viability ([11]; at 0.313 µM, OCI-P5x cells, without rucaparib): 118% (inactive); viability ([11]; at 1.25 µM, OCI-C5x cells, with rucaparib 10 µM, 100% = cells with rucaparib alone): 112% (inactive); viability ([11]; at 1.25 µM, OCI-C5x cells, without rucaparib): 140% (inactive); viability ([11]; at 1.25 µM, OCI-P5x cells, with rucaparib 20 µM, 100% = cells with rucaparib alone): 107% (inactive); viability ([11]; at 1.25 µM, OCI-P5x cells, without rucaparib): 107% (inactive); viability ([11]; at 5 µM, OCI-C5x cells, with rucaparib 10 µM, 100% = cells with rucaparib alone): 118% (inactive); viability ([11]; at 5 µM, OCI-C5x cells, without rucaparib): 135% (inactive); viability ([11]; at 5 µM, OCI-P5x cells, with rucaparib 20 µM, 100% = cells with rucaparib alone): 92.2% (active); viability ([11]; at 5 µM, OCI-P5x cells, without rucaparib): 90.6% (active); z-score [12]: 1.98 (inactive)

Question: For `CCN(CC)CCCC(C)Nc1nc(C)cc(Nc2ccc3nc(C)cc(N)c3c2)n1` (stereo not drawn), which remaining activity [1] is on record?
Answer: The remaining activity was 104% (inactive).

Question: What about the outcome [2] of the same compound?
Answer: Its outcome is “inactive”.

Question: What about the outcome [4] of the same compound?
Answer: The outcome was “inactive”.

Question: What about the outcome [13] of the same compound?
Answer: Its outcome is “inactive”.

Question: What about the outcome [5] of the same compound?
Answer: Its outcome is “inactive”.

Question: And the outcome [6]?
Answer: Its outcome is “inactive”.

Question: And the outcome [7]?
Answer: The outcome was “inactive”.

Question: And the fold change [8, 14]?
Answer: Its fold change is 0.97 (inactive) and 0.925 (inactive).

Question: What about the fold change [8, 15] of the same compound?
Answer: Its fold change is 0.421 and 1.06.

Question: What about the cell count [8, 16] of the same compound?
Answer: Its cell count is 7920 and 8660.

Question: And the cell count [8, 17]?
Answer: Its cell count is 8160 and 9370.

Question: And the SSMD [9]?
Answer: Its SSMD is 3.48.

Question: And the cell count [9]?
Answer: Its cell count is 7010.

Question: What about the plate-normalised HSF1 focus index [9] of the same compound?
Answer: Its plate-normalised HSF1 focus index is 1.21 (inactive).

Question: And the z-score [10, 18]?
Answer: The z-score was -0.488 (inactive).

Question: What about the z-score [10, 19] of the same compound?
Answer: The z-score was -2.27.

Question: What about the z-score [12] of the same compound?
Answer: The z-score was 2.71 (active).

Question: Which remaining activity [1] does the source give for `CCOc1cc(C(=O)Nc2ccc(Cl)c(-c3nc4ccccc4[nH]3)c2)cc(OCC)c1OCC` here?
Answer: The remaining activity was 119% (inactive).

Question: What about the AC50 [2] of the same compound?
Answer: The AC50 was 10.5 µM (active).

Question: What about the outcome [5] of the same compound?
Answer: The outcome was “inactive”.

Question: And the outcome [7]?
Answer: The outcome was “inactive”.

Question: What about the fold change [8, 14] of the same compound?
Answer: The fold change was 0.991 (inactive).

Question: What about the fold change [8, 15] of the same compound?
Answer: The fold change was 0.843.

Question: And the cell count [8, 16]?
Answer: The cell count was 5960.

Question: And the cell count [8, 17]?
Answer: The cell count was 6020.

Question: And the SSMD [9]?
Answer: Its SSMD is 4.38.

Question: What about the cell count [9] of the same compound?
Answer: The cell count was 6790.

Question: And the plate-normalised HSF1 focus index [9]?
Answer: The plate-normalised HSF1 focus index was 1.26 (inactive).

Question: And the z-score [12]?
Answer: Its z-score is 0.375 (inactive).
